Source: PubChem (National Center for Advancing Translational Sciences (NCATS))
D3 antag – D3 dopamine receptor (human) antagonism | AID 652054 | 360,000 compounds, 2.5% hits | max response, negative = inhibition, % | P35462 | D3R cells, DiscoveRx beta-arrestin luminescence, antagonist mode; hits give low values; in the data active = max response below about -50%; inconclusive = no clear call, values can overlap the other calls; note: % is set by controls: 0 for no effect and ±100 for the full control effect
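Cells plated overnight at 1500 cells/well, then exposed to library compounds with dopamine controls for 90 minutes at 37 degrees C. DiscoveRx reagent added for 30–60 minutes at room temperature; luminescence read, quantitative HTS format.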
Giardia kill – Giardia lamblia killing; activity change, % at 7.66 µM, hits read low; Giardia lamblia trophozoite viability; 340,000 compounds, 0.15% hits; AID 540267; in the data active = activity change below about -80%; inconclusive = between about -30% and that limit;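 note: parasites exposed to compound for two days anaerobically before the ATP read; % is set by controls: 0 for no effect and ±100 for the full control effect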
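Luminescence from cellular ATP indicates surviving trophozoites (100 cells/well) following 48 hrs anaerobic compound treatment at 37 deg C; signal develops 15-30 min at room temperature.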
B2AR arrestin – beta2AR (human) beta-arrestin recruitment activity. Potency, µM (doses to about 46.1 µM), for the others: at the highest dose activation, actives largely listed as activators. 330,000 compounds, 0.02% hits. beta-arrestin recruitment to beta2AR, cell-based reporter. AID 492947. P07550; active = well fitted activation curve with a large enough effect; inconclusive = small, poorly fitted or top-dose-only effect;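 note: potency is the fitted concentration of half-maximal effect; 0% = DMSO controls and full agonism = EC100 isoproterenol or metaproterenol; nearly all actives have a fitted effect of over 65% in size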
Target sequence (P07550 whole entry, looked up): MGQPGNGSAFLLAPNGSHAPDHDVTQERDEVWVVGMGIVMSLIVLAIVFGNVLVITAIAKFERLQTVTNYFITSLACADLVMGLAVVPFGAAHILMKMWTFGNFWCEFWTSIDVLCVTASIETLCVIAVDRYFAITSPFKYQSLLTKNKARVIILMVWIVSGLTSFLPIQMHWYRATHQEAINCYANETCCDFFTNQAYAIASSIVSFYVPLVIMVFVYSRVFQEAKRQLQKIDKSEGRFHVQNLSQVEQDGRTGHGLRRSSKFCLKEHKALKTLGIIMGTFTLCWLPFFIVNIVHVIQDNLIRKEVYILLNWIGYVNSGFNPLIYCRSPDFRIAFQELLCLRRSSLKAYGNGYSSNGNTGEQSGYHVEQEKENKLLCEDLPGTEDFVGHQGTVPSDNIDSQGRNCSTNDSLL
D3 ag – agonists of human D3 dopamine receptor; max activation, %; D3R DiscoveRx beta-arrestin cells, luminescence, 90 min; AID 652048; 410,000 compounds, 0.58% hits; in the data active = max activation above about 30%; note: 0% is about no effect
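Cells at 1500/well, incubated overnight, then treated with pinned compounds (dopamine as control) for 90 min at 37 degrees C. DiscoveRx reagent added for 30 - 60 minutes at room temperature; luminescence read.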
An asterisk follows results filed as active; ? = inconclusive; / = not tested or not shown. Rows were chosen to be rich in hits. Some 2.8% of all compounds tested hit in one or more screens of this group.

SMILES	D3 antag	Giardia kill	B2AR arrestin	D3 ag
CC(C)CCn1c(SC(C)C#N)nc2ccccc2c1=O (stereo unspecified)	/	25	/	/
O=C(/C=C/c1cccnc1)c1ccc(NC(=O)c2cccc(Br)c2)cc1	?	7	0%	-6
CCc1n[nH]c(=S)n1/N=C/c1ccc(-c2ccc(Br)cc2)o1	-146*	-15	/	0
Cc1cc(C)cc(Cn2cc(CN3CC(N4CCSCC4)CS3(=O)=O)nn2)c1 (stereo unspecified)	-54*	/	/	-1
O=C1NC2(C=Cc3c(ccc4ccccc34)O2)Oc2ccccc21 (stereo unspecified)	-51*	16	13%	-4
Cc1cccc(C)c1NC(=O)C(=O)NCCCN1CCOCC1	-8	-1	0%	5
COc1cc(O)c(C(CCN2CCN(c3ccccc3)CC2)c2cc(OC)c(OC)c(OC)c2)c(OC)c1 (stereo unspecified)	-137*	-3	0%	-72
Cc1ccc(-c2nn(C)c(=O)c3ccccc23)cc1S(=O)(=O)NCCN1CCOCC1	-53*	-9	0%	-5
N#CC(NC(=O)OCc1ccccc1)c1ccccc1 (stereo unspecified)	-54*	-29	0%	-17
CCOc1cc(/C=C2\CN(C)C/C(=C\c3ccc(O)c(OCC)c3)C2=O)ccc1O	-52*	-16	0%	-12
O=C(OCC1(COC(=O)c2cccnc2)CCCC(COC(=O)c2cccnc2)(COC(=O)c2cccnc2)C1O)c1cccnc1	/	/	/	8
CC1CCC(NC(=O)c2ccc(CS(=O)(=O)c3ccc(Cl)cc3)o2)CC1 (stereo unspecified)	/	/	/	-24
CC1(C)CC(C)(c2ccc(O)cc2O)N(c2ccc3ccccc3c2)C(=S)N1 (stereo unspecified)	-62*	-6	3%	-24
C=CCc1ccc(OCCOCCOc2ccc(C)cc2[N+](=O)[O-])c(OC)c1	19	-6	0%	6
N#CCC(=O)Nc1ccc(C(=O)NNC(=O)CCN2CCN(c3ccccc3)CC2)cc1	-83*	-4	0%	0
CCOc1ccccc1CNC(=O)c1nc(-c2ccc(Cl)cc2)n2c1CCCCC2	/	/	/	-25
Cn1c(=O)c2c(nc(SCCN3CCCCC3)n2Cc2ccc(Cl)cc2)n(C)c1=O	-51*	15	0%	1
O=C1OC(c2ccccc2)/C(=C(/O)c2ccc(Cl)cc2)C1=O (stereo unspecified)	-62*	-14	0%	-5
CC(/C=N/Nc1nnc(C)c(=O)[nH]1)=C\c1ccccc1	-23	-10	0%	-5
Cc1ccc(-c2nn(-c3ccccc3)cc2/C=N/O)cc1	-53*	-21	0%	-6
O=S(=O)(c1cccc2cccnc12)N1CCCCC1	6	-10	0%	1
Cc1ccc(CN(Cc2ccco2)C(=O)COc2ccccc2C)cc1	/	/	/	36*
CCN(CC)C(=O)C1CCN(Cc2ccc(OCc3ccccc3)cc2)CC1	5	-18	0%	-6
CO[C@@H]1[C@@H](OC)[C@H](C)[C@@](O)(CC(=O)O)O[C@H]1[C@H](C)[C@H]1O[C@@]2(CC[C@@](C)([C@H]3CC[C@@](C)([C@@H]4O[C@@H]([C@H]5O[C@](C)(O)[C@H](C)C[C@@H]5C)C[C@@H]4OC4C[C@H](OC)[C@@H](OC)[C@H](C)O4)O3)O2)C[C@H](O)[C@H]1C (stereo partly specified)	/	/	/	10
Cc1ccc(CN2C(=O)C(C)Nc3ncnc(N4CCN(c5ccccn5)CC4)c32)cc1 (stereo unspecified)	-132*	-8	-1%	-54
SMILES	D3 antag	Giardia kill	B2AR arrestin	D3 ag
COc1ccc(Br)cc1C1NC(c2ccc3c(c2)OCO3)=CC(c2ccccc2O)N1 (stereo unspecified)	/	-17	/	/
COc1ccc(F)cc1C(=O)C1CCCN(Cc2c[nH]c3ccccc23)C1 (stereo unspecified)	-107*	5	0%	-12
C[C@H](CO)N1C[C@H](C)[C@@H](CN(C)C(=O)Nc2ccc(C(F)(F)F)cc2)Oc2ccc(NS(=O)(=O)c3ccccc3)cc2C1=O	18	0	0%	31*
O=C(O)c1ccc2c(c1)C(=O)N([C@]1(C(=O)O)CC1c1ccccc1)C2=O (stereo partly specified)	/	/	0%	/
Cc1ccc(C)c(N2CCN(C(=O)C3CCN(c4nc5ccc(C)cc5[nH]4)CC3)CC2)c1	/	/	/	-4
COc1ccc(S(=O)(=O)N2CCC3CC2c2c(-c4ccc(C(F)(F)F)cc4)cccc23)cc1 (stereo unspecified)	6	/	/	52*
COc1ccc(-n2nc([N+](=O)[O-])c(=NCc3cccnc3)n2O)cc1	9	-97*	0%	-25
Cc1cccc(NC(=O)C(Cc2ccccc2)NS(=O)(=O)c2ccc3c(c2)c(=O)n(C)c(=O)n3C)c1 (stereo unspecified)	/	/	/	-8
O=S(=O)(N1CCN(c2nc(-c3cccs3)nc3ccccc23)CC1)C(F)(F)F	/	17	/	/
O=S(=O)(c1ccc(OCC(O)CN2CCN(c3ccc(F)cc3)CC2)cc1)N1CCOCC1 (stereo unspecified)	-25	5	0%	-18
Cc1c(Cl)cccc1NC(=O)NCCOCCn1c(=O)oc2ccccc21	/	/	/	-12
O=C1c2ccccc2C(=O)N1c1cccc(N2C(=O)c3ccccc3C2=O)n1	/	-13	/	/
